Here are results for 6 compounds from PubChem BioAssay.

Records with an inconclusive call do not appear. For part of these data: Entries with a potency or affinity are not part of this list. Active and inactive are the calls of the source. Unless noted, how the calls were made is not given here.

A short description of assay [1]: rescue of polyQ-huntingtin neuronal dysfunction in worms, whole organism, C. elegans mechanosensory neurons, N-terminal huntingtin (AID 1599). The conditions noted are these: touch response, stronger effect = higher value.
A short description of assay [2]: reducers of polyQ inclusions in PC12 cells, cell-based, NGF-treated PC12, GFPQ80 (AID 1614).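 Further: lower means fewer inclusions and 0 means no inclusions at all.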 The conditions noted are these: PC12 NGF-treated GFP-polyQ80 inclusion reduction.
Assay [3] can be described thus: suppressors of polyglutamine aggregation in yeast, 75Q-TubH (AID 1616). The conditions noted are these: S. cerevisiae 75Q-TubH polyglutamine aggregation suppression; stronger effect = higher value.
Assay [4] in a line: hESC survival regulators, cell-based (AID 493140).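 Further: cells exposed to compounds for four days before counting.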 The conditions noted are these: human embryonic stem cell survival screen; stronger effect = higher value.
The nature of assay [5]: circadian clock period modulators, cell-based, LOPAC library, luminescence reporter (AID 2774).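 Further: values are relative to mean of DMSO wells on each plate.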 The conditions noted are these: circadian reporter cells, at 7 µM, actives lie on both sides.
The test system of assay [6] is Hepatitis C virus NS3 helicase. The assay is described as follows: HCV NS3 helicase inhibitors, primary screen, biochemical, fluorescence polarization, LOPAC1280 library (AID 687035; in the data active means inhibition above about 37%). The conditions noted are these: Purified HCV NS3 helicase, Cy5-dT15 ssDNA binding fluorescence polarization; stronger effect = higher value; concentration not given here. (In fluorescence polarisation assays a small probe gives low polarisation when free and higher when bound to something large.)

Assay [7] in a line: Cy5 fluorescence quenching or enhancement artefacts, artefact control for HCV NS3 helicase inhibitor project, biochemical, LOPAC1280 (AID 687037). The conditions noted are these: Cy5-DNA-NS3h complex fluorescence interference counterscreen. For orientation: Counterscreens check selectivity or assay interference.
A short description of assay [8]: growth inhibition of DIPG glioma cells, dose response, cell-based, SU-DIPG-XIII, MIPE4.0, CellTiter-Glo, qHTS (AID 1347061; cut-off not given, nearly all actives have AC50 up to about 37 µM;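 further: cells exposed to compound for 48 hours before readout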). The conditions noted are these: SU-DIPG-XIII viability, CellTiter-Glo ATP luminescence. (In general: Cellular ATP, detected with luciferase, serves as a proxy for viable cell number.)
The nature of assay [9]: growth inhibition of DIPG glioma cells, dose response, cell-based, JHH-DIPG-1, MIPE4.0, CellTiter-Glo, qHTS (AID 1347062; cut-off not given, nearly all actives have AC50 up to about 27 µM). The conditions noted are these: JHH-DIPG-1 viability, CellTiter-Glo ATP luminescence.
Assay [10] in a line: growth inhibition of DIPG glioma cells, dose response, cell-based, SU-DIPG-IV, MIPE4.0, CellTiter-Glo, qHTS (AID 1347063; cut-off not given, nearly all actives have AC50 up to about 30 µM;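 further: compound exposure lasted 48 hours before the viability readout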). The conditions noted are these: SU-DIPG-IV viability, CellTiter-Glo ATP luminescence.
Assay [11] in a line: SU-DIPG-VI glioma cell viability, MIPE4.0 library, CellTiter-Glo luminescence, qHTS (AID 1347066; cut-off not given, nearly all actives have AC50 up to about 30 µM;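 further: cells exposed to compound for 48 hours before readout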). The conditions noted are these: CellTiter-Glo ATP luminescence.
Assay [12] can be described thus: phospholipid biosynthesis inhibitors in animal cells, primary screen, cell-based, LOPAC library, screen 4 (AID 1347384). The conditions noted are these: phospholipid biosynthesis inhibition screen, at 10 µM.
A short description of assay [13]: JHH-DIPG-1 glioma cell viability, MIPE5.0 library, CellTiter-Glo luminescence, qHTS (AID 1347067; cut-off not given, nearly all actives have AC50 up to about 26 µM;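 further: cells exposed to compound for 48 hours before readout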). The conditions noted are these: JHH-DIPG-1 glioma viability, CellTiter-Glo ATP luminescence.
A short description of assay [14]: SU-DIPG-XXV glioma cell viability, MIPE5.0 library, qHTS (AID 1347068; cut-off not given, nearly all actives have IC50 up to about 30 µM).
A short description of assay [15]: LFS_MB_1R medulloblastoma cell growth inhibition, synergistic combos for chromothripsis tumors, cisplatin or BGB combos (AID 1671452; in the data active means inhibition above about 80%;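 further: cells exposed for 96 hours before readout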). The conditions noted are these: LFS_MB_1R medulloblastoma cells, stronger effect = higher value.
A short description of assay [16]: MDA-MB-436 breast carcinoma cell growth inhibition, synergistic combos for chromothripsis tumors, BGB or cisplatin combos (AID 1671458).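 Further: cells exposed for 96 hours; 0% = vehicle DMSO and 100% = killing by high DMSO.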 The conditions noted are these: MDA-MB-436 breast carcinoma growth inhibition, drug combinations, stronger effect = higher value.
Assay [17] is described as follows: growth inhibition of BT084 medulloblastoma cells, cell-based, ICGC_MB145, cisplatin and BGB IC40 combos (AID 1671461; in the data active means inhibition above about 80%;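 further: cells exposed to drugs for 96 hours; 0% = vehicle DMSO and 100% = high DMSO full killing control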). The conditions noted are these: drug combinations, stronger effect = higher value.
A short description of assay [18]: growth inhibition of RCMB18 medulloblastoma cells, cell-based, cisplatin and BGB IC40 combos (AID 1671462; in the data active means inhibition above about 80%;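 further: cells exposed to compound for four days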). The conditions noted are these: stronger effect = higher value.
The nature of assay [19]: growth inhibition of CRL1545 osteosarcoma cells, cell-based, cisplatin and BGB IC20 combos (AID 1671464; in the data active means inhibition above about 80%;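 further: cells exposed to compound for 96 hours before readout; 0% = vehicle DMSO and 100% = high DMSO killing control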). The conditions noted are these: stronger effect = higher value.
The mark [20] stands for this setting: measured here: combination with cisplatin, at 0.5 µM.

Turning to `OC(CCN1CCCC1)(c1ccccc1)C1CCCCC1` (configuration not stated), the rescue above control in assay [1] is 0.33. In assay [2], this compound returned an inclusion score of 2. The compound also gave an aggregation suppression score in assay [3] of 1.66. For the same compound, the survival in assay [4] is 7.33 (inactive).

A word on the inhibition: it is the change of the read-out against control, counted positive when it falls. For `Clc1ccc2c(c1)C(N1CCNCC1)=Nc1ccccc1O2`, the rescue above control in [1] came out at 6.68. The aggregation suppression score in [3] was 1.13. The period change in assay [5] was 0.105 h (inactive). The inhibition in assay [6] was -4% (inactive). The fluorescence ratio (interference) in assay [7] was 1 (inactive). Further, the compound was called inactive in [8], in [9], in [10], in assay [11] and in [12].

For orientation: AC50 means the concentration giving half of the maximal activity seen. In assay [1], `NC(=O)c1cnccn1` yielded a rescue above control of -9.49. For the same compound, the inclusion score in assay [2] turned out to be 2. In [3], this compound showed an aggregation suppression score of 0.921. Besides, the period change in assay [5] is 0 h (inactive). Moreover, the survival in [4] was 19.9 (inactive). In addition, the inhibition in assay [6] is 1% (inactive). In assay [7], the fluorescence ratio (interference) is 1 (inactive). Besides, in assay [8], the AC50 is 18.7 µM (active). Also, the outcome in assay [9], in assay [10], in [13], in assay [14] and in assay [12] was inactive.

Consider `Cc1cn([C@H]2C[C@H](N=[N+]=[N-])[C@@H](CO)O2)c(=O)[nH]c1=O`, for which the rescue above control in assay [1] stood at 1.62. Moreover, the inclusion score in [2] came out at 2. This compound yielded an aggregation suppression score in [3] of 1.12. Further, the outcome in assay [10] and in assay [11] was inactive.

Turning to `CN(C)CCOC(c1ccc(Cl)cc1)c1ccccn1` (configuration not stated), the rescue above control in assay [1] was -1.97. Moreover, in [2], the inclusion score was determined as 2. In [3], this compound had an aggregation suppression score of 1.21. In addition, the survival in assay [4] is 2.92 (inactive).

For `O=c1[nH]cc(F)c(=O)[nH]1`, the rescue above control in [1] was -13.1. The compound further registered an inclusion score in assay [2] of 2. Besides, in assay [3], the aggregation suppression score turned out to be 0.203. Also, the period change in assay [5] was 0.215 h (inactive). The inhibition in assay [6] is -1% (inactive); in assay [15] (at 0.5 µM), -23.7% (inactive); in assay [15] (measured here: combination with BGB IC40, at 0.05 µM) it was -2.27%; in assay [15] (setting [20]) it was 11.9%; in assay [15] (measured here: combination with cisplatin, at 5 µM), -15.5%; in assay [16] (at 0.5 µM), -17.3% (inactive). Moreover, the inhibition in [16] (measured here: BGB combination, at 0.5 µM) is -27.5%; in [16] (measured here: BGB combination, at 5 µM), -5.42%; in [16] (measured here: cisplatin combination, at 0.5 µM) it was -20.4%; in assay [16] (measured here: cisplatin combination, at 5 µM), 36.2%; in [17] (at 0.5 µM) it was -4.41% (inactive); in assay [17] (cisplatin combination, at 0.5 µM), -0.838%. Moreover, the inhibition is -20.1% in [17] (cisplatin combination, at 5 µM); 2.5% in assay [17] (measured here: BGB IC40 combination 0.05 uM, at 0.05 µM); -0.674% in assay [17] (single agent, at 5 µM); 3% (inactive) in [18] (at 0.5 µM); 11.8% in [18] (cisplatin combo, at 5 µM); -17.4% in assay [18] (measured here: BGB IC40 combination, at 0.05 µM). Moreover, the inhibition was 13.9% in assay [18] (setting [20]); 7.41% in assay [18] (single agent, at 5 µM); -41.5% (inactive) in assay [19] (at 0.5 µM); -0.875% in assay [19] (measured here: with BGB IC20 combination, at 0.5 µM); -61.8% in assay [19] (measured here: with cisplatin IC20 combination, at 0.5 µM); -3.52% in assay [19] (single agent, at 0.05 µM). Besides, the inhibition in assay [19] (single agent, at 5 µM) is 15.8%. Also, the fluorescence ratio (interference) in assay [7] is 1 (inactive). Also, the outcome in assay [8], in [9], in assay [11], in assay [13], in assay [14] and in [12] was inactive.
